The source of these data is PubChem BioAssay (EPA / NIEHS).

Read-out in assay [1]: Interleukin-1 alpha (IL1a), IL1A (gene 3552)
Description: BSK_KF3CT_IL1a: BioMAP Diversity Plus: KF3CT Assay for Interleukin-1 alpha (IL1a) Biomarker Activity (AID 2283070). The following applies: primary human keratinocytes with fibroblasts; actives raise or lower the signal. The method in brief:
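Human keratinocyte plus foreskin fibroblast primary co-culture, sampled 24 h after chemical dosing. IL-1a measured by ELISA; responses fitted bidirectionally against DMSO baseline (negative control), so gain or loss of signal both count.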

Read-out in assay [2]: TIMP metallopeptidase inhibitor 2 (TIMP2), TIMP2 (gene 7077)
Description: BSK_KF3CT_TIMP2: BioMAP Diversity Plus: KF3CT Assay for TIMP metallopeptidase inhibitor 2 (TIMP2) Biomarker Activity (AID 2283071). The following applies: primary human keratinocytes with fibroblasts; actives raise or lower the signal. The method in brief: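 Human primary keratinocyte/foreskin fibroblast co-culture dosed with chemical and sampled at 24 h. TIMP-2 levels quantified by ELISA; bidirectional fitting against DMSO negative control as baseline.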

Read-out in assay [3]: Transforming growth factor beta 1 (TGFb1), TGFB1 (gene 7040)
Description: BSK_KF3CT_TGFb1: BioMAP Diversity Plus: KF3CT Assay for Transforming growth factor beta 1 (TGFb1) Biomarker Activity (AID 2283072). The following applies: primary human keratinocytes with fibroblasts; actives raise or lower the signal. The method in brief: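 Human keratinocyte plus foreskin fibroblast primary co-culture, dosed with chemical for 24 h. TGF-b1 quantified by ELISA. Activity fitted bidirectionally against DMSO negative control as baseline.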

Read-out in assay [4]: C-C motif chemokine 2 (Homo sapiens) (UniProt P13500)
Description: BSK_KF3CT_MCP1: BioMAP Diversity Plus: KF3CT Assay for Monocyte Chemoattractant Protein 1 (MCP1/CCL2) Biomarker Activity (AID 2283073). To be noted: primary human keratinocytes with fibroblasts; actives raise or lower the signal. The method in brief:
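KF3CT skin co-culture (keratinocytes/foreskin fibroblasts), 24 h post-dose; MCP-1 by ELISA; gain/loss of signal fit bidirectionally vs DMSO baseline.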

Read-out in assay [5]: Matrix Metallopeptidase 9 (MMP9), MMP9 (gene 4318)
The assay can be described thus: BSK_KF3CT_MMP9: BioMAP Diversity Plus: KF3CT Assay for Matrix Metallopeptidase 9 (MMP9) Biomarker Activity (AID 2283074). The following applies: primary human keratinocytes with fibroblasts; actives raise or lower the signal. The method in brief:
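Keratinocyte plus foreskin fibroblast human primary skin co-culture was dosed with chemical and MMP-9 was quantified by ELISA 24 h later. Bidirectional curve fitting used DMSO as negative control and activity baseline.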

Read-out in assay [6]: urokinase plasminogen activator (uPA), PLAU (gene 5328)
Description: BSK_KF3CT_uPA: BioMAP Diversity Plus: KF3CT Assay for urokinase plasminogen activator (uPA) Biomarker Activity (AID 2283075). The following applies: primary human keratinocytes with fibroblasts; actives raise or lower the signal. The method in brief: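 Human keratinocyte plus foreskin fibroblast primary co-culture exposed to chemical for 24 h. uPA levels were quantified by ELISA, and activity was fitted bidirectionally against a DMSO negative-control baseline.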

Read-out in assay [7]: CD40, CD40 (gene 958)
The assay can be described thus: BSK_LPS_CD40: BioMAP Diversity Plus: LPS Assay for CD40 Biomarker Activity (AID 2283076). The following applies: primary human HUVEC with PBMC; actives raise or lower the signal. The method in brief: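 ELISA readout of CD40 in HUVEC/PBMC co-culture (BSK_LPS system), 24 h post-dosing; bidirectional curve fit, DMSO baseline; parallel SRB total-protein staining for cytotoxicity.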

Read-out in assay [8]: E-selectin (Homo sapiens) (UniProt P16581)
The assay can be described thus: BSK_LPS_Eselectin: BioMAP Diversity Plus: LPS Assay for Eselectin Biomarker Activity (AID 2283077). To be noted: primary human HUVEC with PBMC; actives raise or lower the signal. The method in brief: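 ELISA readout of E-selectin, 24 h post-dose, HUVEC + PBMC co-culture (LPS system). Gain or loss of signal vs DMSO baseline, bidirectional fit.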

Read-out in assay [9]: Interleukin-8 (IL8), CXCL8 (gene 3576)
Description: BSK_LPS_IL8: BioMAP Diversity Plus: LPS Assay for Interleukin-8 (IL8) Biomarker Activity (AID 2283078). To be noted: primary human HUVEC with PBMC; actives raise or lower the signal. The method in brief: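 HUVEC + PBMC co-culture, LPS-activated; test chemicals dosed, IL-8 read by ELISA at 24 h. Bidirectional curve fit vs DMSO baseline (gain or loss of signal).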

Assay [10] is described as follows: BSK_LPS_SRB: Viability Assessment in the BioMAP Diversity Plus: LPS Assay (AID 2283079).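 Also: total protein by sulforhodamine B absorbance as a cytotoxicity measure; measured one day after compound addition.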 To be noted: primary human HUVEC with PBMC. The method in brief: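 HUVEC + PBMC co-culture, LPS-stimulated; compound 24 h. 10% TCA fix, 0.1% SRB stain, A560. Bidirectional fit vs DMSO.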
Read-out in assay [11]: Interleukin-1 alpha (IL1a), IL1A (gene 3552)
Description: BSK_LPS_IL1a: BioMAP Diversity Plus: LPS Assay for Interleukin-1 alpha (IL1a) Biomarker Activity (AID 2283080). To be noted: primary human HUVEC with PBMC; actives raise or lower the signal. The method in brief:
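HUVEC/PBMC co-culture, LPS system; 24 h after dosing; IL-1a by ELISA; gain or loss of signal fitted bidirectionally vs DMSO baseline.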

Read-out in assay [12]: Monocyte Chemoattractant Protein-1 (MCP1), CCL2 (gene 6347)
The assay can be described thus: BSK_LPS_MCP1: BioMAP Diversity Plus: LPS Assay for Monocyte Chemoattractant Protein-1 (MCP1) Biomarker Activity (AID 2283081). To be noted: primary human HUVEC with PBMC; actives raise or lower the signal. The method in brief:
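ELISA read-out of MCP-1 after 24 h chemical dosing of a human umbilical vein endothelial cell/peripheral blood mononuclear cell co-culture stimulated with LPS. Gain or loss of signal fitted relative to DMSO controls.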

A short description of assay [13]: BSK_LPS_PGE2: BioMAP Diversity Plus: LPS Assay for Prostaglandin E2 (PGE2) Biomarker Activity (AID 2283082).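 As to AC50: secreted prostaglandin E2 measured by ELISA in LPS-stimulated co-culture.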 The following applies: primary human HUVEC with PBMC; actives raise or lower the signal. The method in brief:
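HUVEC plus PBMC co-culture stimulated with LPS; secreted PGE2 quantified by ELISA 24 h after chemical dosing. Activity fitted bidirectionally against DMSO as negative control and baseline; parallel SRB total-protein staining served as cytotoxicity check.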

Read-out in assay [14]: Macrophage colony-stimulating factor (MCSF), CSF1 (gene 1435)
The assay can be described thus: BSK_LPS_MCSF: BioMAP Diversity Plus: LPS Assay for Macrophage colony-stimulating factor (MCSF) Biomarker Activity (AID 2283083). The following applies: primary human HUVEC with PBMC; actives raise or lower the signal. The method in brief: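 HUVEC + PBMC co-culture (human primary), 24 h post-dose; M-CSF by ELISA; gain/loss of signal fitted bidirectionally vs DMSO baseline.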

Read-out in assay [15]: Tissue Factor, F3 (gene 2152)
The assay can be described thus: BSK_LPS_TissueFactor: BioMAP Diversity Plus: LPS Assay for Tissue Factor Biomarker Activity (AID 2283084). To be noted: primary human HUVEC with PBMC; actives raise or lower the signal. The method in brief: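 HUVEC/PBMC co-culture, LPS-activated; CD142 ELISA read 24 h post-dose; bidirectional curve fit vs DMSO negative control.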

Read-out in assay [16]: Tumor necrosis factor (Homo sapiens) (UniProt P01375)
The assay can be described thus: BSK_LPS_TNFa: BioMAP Diversity Plus: LPS Assay for Tumour Necrosis Factor alpha (TNFa) Biomarker Activity (AID 2283085).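 As to AC50: TNFa protein level quantified by ELISA in the co-culture.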 To be noted: primary human HUVEC with PBMC; actives raise or lower the signal. The method in brief:
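Human umbilical vein endothelial cells co-cultured with PBMC were exposed to test chemical and TNFa measured by ELISA 24 h after dosing. Bidirectional curve fitting was done relative to DMSO as negative control and baseline.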

Read-out in assay [17]: Vascular cell adhesion molecule 1 (VCAM1), VCAM1 (gene 7412)
Description: BSK_LPS_VCAM1: BioMAP Diversity Plus: LPS Assay for Vascular cell adhesion molecule 1 (VCAM1) Biomarker Activity (AID 2283086). To be noted: primary human HUVEC with PBMC; actives raise or lower the signal. The method in brief: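 Human umbilical vein endothelial cells co-cultured with peripheral blood mononuclear cells under LPS stimulation were exposed to test chemical for 24 h. VCAM-1 levels were then measured by ELISA, with bidirectional curve fitting relative to DMSO as negative control and baseline.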

Read-out in the next assay: CD38, CD38 (gene 952)
The assay can be described thus: BSK_SAg_CD38: BioMAP Diversity Plus: SAg Assay for CD38 Biomarker Activity (AID 2283087). The following applies: primary human HUVEC with PBMC; actives raise or lower the signal. The method in brief: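 Fluorescence ELISA of cell-surface CD38 served as the read-out, with either increase or decrease fitted against DMSO controls. Cells were a human umbilical vein endothelium plus PBMC co-culture under SEB/TSST-1 stimulation, measured 24 h after dosing.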

Read-out in assay [18]: CD40, CD40 (gene 958)
Description: BSK_SAg_CD40: BioMAP Diversity Plus: SAg Assay for CD40 Biomarker Activity (AID 2283088). The following applies: primary human HUVEC with PBMC; actives raise or lower the signal. The method in brief:
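HUVEC/PBMC co-culture, 24 h post-dose; CD40 by ELISA, fluorescence intensity; bidirectional fit vs DMSO negative control.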

Read-out in a further assay: CD69, CD69 (gene 969)
Description: BSK_SAg_CD69: BioMAP Diversity Plus: SAg Assay for CD69 Biomarker Activity (AID 2283089).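 As to AC50: cell surface CD69 protein quantified by ELISA with fluorescence detection.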 The following applies: primary human HUVEC with PBMC; actives raise or lower the signal. The method in brief: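 ELISA, fluorescence read-out: CD69 on human umbilical vein endothelial cell + PBMC co-culture, 24 h post-dosing. Gain or loss of signal fitted bidirectionally against DMSO baseline.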

Some structures have more than one record in an assay (separate samples or runs), and their calls can disagree. The source made the active and inactive calls. The calls were made as follows: active = hit-call score of the fitted dose curve at least 0.9, where 1 is the maximum; inactive = score below 0.9.

E-selectin (Homo sapiens), sequence (P16581 whole entry, looked up): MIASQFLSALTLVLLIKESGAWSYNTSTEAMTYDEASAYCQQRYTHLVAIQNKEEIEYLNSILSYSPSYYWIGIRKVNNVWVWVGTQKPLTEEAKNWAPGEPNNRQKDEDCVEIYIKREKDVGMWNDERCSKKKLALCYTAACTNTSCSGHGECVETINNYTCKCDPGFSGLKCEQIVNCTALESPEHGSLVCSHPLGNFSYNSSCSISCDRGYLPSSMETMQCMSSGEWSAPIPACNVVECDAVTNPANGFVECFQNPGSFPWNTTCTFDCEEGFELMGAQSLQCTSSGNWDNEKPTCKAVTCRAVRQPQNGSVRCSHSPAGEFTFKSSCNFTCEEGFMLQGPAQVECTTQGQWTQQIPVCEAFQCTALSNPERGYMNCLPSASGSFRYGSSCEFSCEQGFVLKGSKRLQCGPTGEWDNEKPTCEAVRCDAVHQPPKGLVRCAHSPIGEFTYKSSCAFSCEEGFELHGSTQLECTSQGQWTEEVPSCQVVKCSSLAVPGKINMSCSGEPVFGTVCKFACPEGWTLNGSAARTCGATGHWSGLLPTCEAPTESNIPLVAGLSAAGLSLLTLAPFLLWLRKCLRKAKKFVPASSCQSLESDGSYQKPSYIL
Tumor necrosis factor (Homo sapiens), sequence (P01375 whole entry, looked up): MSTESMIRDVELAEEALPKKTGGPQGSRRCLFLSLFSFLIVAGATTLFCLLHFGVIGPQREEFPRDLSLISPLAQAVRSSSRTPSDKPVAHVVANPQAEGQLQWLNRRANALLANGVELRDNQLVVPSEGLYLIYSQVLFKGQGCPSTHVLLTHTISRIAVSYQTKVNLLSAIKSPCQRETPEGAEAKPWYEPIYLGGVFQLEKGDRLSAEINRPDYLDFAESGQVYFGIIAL

As for `CCCCOC(=O)c1ccccc1C(=O)OCCCC`, the result in [1], in assay [2], in assay [3], in [4], in assay [5] and in assay [6] was inactive. Besides, the outcome in the assay with CD40, CD40 (gene 958) [7] is “inactive”; in assay [8], “inactive”; in assay [9] it was “inactive”; in [10] it was “inactive”; in assay [11], “inactive”; in assay [12] it was “inactive”. The outcome in [13] was “inactive”; in assay [14], “inactive”; in assay [15], “inactive”; in [16] it was “inactive”; in [17] it was “inactive”; with CD38, CD38 (gene 952) it was “inactive”. The outcome is “inactive” with CD40, CD40 (gene 958) [18] and “inactive” with CD69, CD69 (gene 969). Moreover, the AC50 in assay [9] is 25.3 µM (active); in assay [10], 9.66 µM (active); with CD40, CD40 (gene 958) [18] it was 15.4 µM (active).

`OC(c1ccc(Cl)cc1)(c1cncnc1)c1ccccc1Cl` (stereo not given): the outcome in [1], in assay [2], in [3], in [4], in assay [5] and in [6] was inactive. The result in [8], in [9], in assay [11], in assay [12], in assay [14] and in assay [15] was inactive. In assay [17], the result was inactive. Moreover, the AC50 in the assay with CD40, CD40 (gene 958) [7] was 15.8 µM (active); in [10], 23.2 µM (active); in assay [13], 4.99 µM (active); in [16], 10.9 µM (active); with CD38, CD38 (gene 952), 20 µM (active); with CD40, CD40 (gene 958) [18], 13.8 µM (active). In addition, the half-maximal activity concentration (AC50) with CD69, CD69 (gene 969) was 14.2 µM (active).

Regarding `COc1cnc(OC)n2nc(NS(=O)(=O)c3c(OCC(F)F)cccc3C(F)(F)F)nc12`, the outcome in assay [1], in [2], in assay [3], in assay [4], in assay [5] and in [6] was inactive. Also, the outcome was “inactive” with CD40, CD40 (gene 958) [7]; “inactive” in assay [8]; “inactive” in [9]; “inactive” in [10]; “inactive” in [11]; “inactive” in assay [12]. The outcome in assay [13] is “inactive”; in assay [14], “inactive”; in assay [15] it was “inactive”; in [16], “inactive”; in assay [17], “inactive”; with CD38, CD38 (gene 952), “inactive”. Further, the outcome is “inactive” with CD40, CD40 (gene 958) [18] and “inactive” with CD69, CD69 (gene 969). The AC50 in [6] was 29.6 µM (active); in assay [9] it was 0.0793 µM (active).

Broadly, the AC50 is the midpoint of the concentration-response curve, whichever way the signal moves.
